Results reported in PubChem BioAssay AID488969 (Vanderbilt High Throughput Screening Facility, 2010).
The full ranking holds about 110,000 compounds; the median of “z-score” is about -0.1, and the highest 2% start at about 2. What follows is part of a selection rich in the highest values, with near analogues and random picks from the rest. Active and inactive are the calls of the source.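 The calls were made as follows: active = z-score in the third read window above 3 or below -3; inactive = the rest.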

Biological target: Metabotropic glutamate receptor 8 (Rattus norvegicus) (UniProt P70579)
Sequence (P70579 whole entry, looked up): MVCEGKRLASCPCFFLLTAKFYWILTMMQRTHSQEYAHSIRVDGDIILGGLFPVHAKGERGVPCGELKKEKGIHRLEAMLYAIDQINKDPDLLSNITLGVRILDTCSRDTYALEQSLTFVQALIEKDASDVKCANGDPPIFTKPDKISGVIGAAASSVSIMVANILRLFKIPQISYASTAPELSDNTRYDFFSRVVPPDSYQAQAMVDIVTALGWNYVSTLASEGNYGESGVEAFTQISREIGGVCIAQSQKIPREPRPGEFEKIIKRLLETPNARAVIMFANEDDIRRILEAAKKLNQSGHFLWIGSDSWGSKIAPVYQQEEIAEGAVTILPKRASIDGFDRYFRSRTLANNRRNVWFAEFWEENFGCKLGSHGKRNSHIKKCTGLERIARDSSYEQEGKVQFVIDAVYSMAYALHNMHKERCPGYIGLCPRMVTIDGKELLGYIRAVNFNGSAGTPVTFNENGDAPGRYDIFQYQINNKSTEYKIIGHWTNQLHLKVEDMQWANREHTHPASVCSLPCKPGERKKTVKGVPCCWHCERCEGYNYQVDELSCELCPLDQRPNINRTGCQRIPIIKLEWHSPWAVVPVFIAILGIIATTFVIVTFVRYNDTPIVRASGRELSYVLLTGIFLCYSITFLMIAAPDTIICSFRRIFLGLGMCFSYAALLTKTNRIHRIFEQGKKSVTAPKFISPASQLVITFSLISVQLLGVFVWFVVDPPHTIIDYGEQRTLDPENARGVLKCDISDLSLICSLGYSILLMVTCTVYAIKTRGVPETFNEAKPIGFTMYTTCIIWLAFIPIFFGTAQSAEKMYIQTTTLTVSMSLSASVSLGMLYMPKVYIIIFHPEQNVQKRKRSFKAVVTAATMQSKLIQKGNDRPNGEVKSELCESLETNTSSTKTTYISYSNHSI
Experiment: rat mGluR8 modulators via GIRK flux, primary screen, cell-based, thallium flux, HTS (AID 488969)
Conditions: HEK293 rat mGluR8, GIRK (G protein-gated inwardly rectifying potassium channel) thallium flux, FluoZin2; at 10 µM; stronger effect = higher value; submaximal glutamate (EC20) added with thallium

Point of comparison: `COc1cc(S(=O)(=O)N(Cc2ccccc2)Cc2ccccn2)ccc1-n1cnnn1`, z-score -0.0596. Against it:
- CCOC(=O)C1CCN(C(=O)c2ccccc2Oc2ccccc2)CC1 — lower, -0.386
- COc1ccc(-c2nsc(SCC(=O)Nc3ccc4c(c3)OCO4)n2)cc1 — lower, -0.142
- CCOC(=O)NCc1ccc(S(=O)(=O)Nc2ccc(C)cc2)cc1 — higher, 0.21
- Cc1ccc(-c2cc(N)n(Cc3ccc(Cl)cc3)n2)cc1 — lower, -0.532
- CC(C)CC(=O)NCCCCc1ccccc1 — lower, -0.29
- CC(C)CC(=O)NC(=S)NCCc1ccccc1 — higher, 0.38
- O=C(NC(=S)N(Cc1ccccc1)Cc1ccccc1)C1CCCCC1 — higher, 0.526
- O=C(NC(=S)N(Cc1ccccc1)Cc1ccccc1)c1ccccc1F — lower, -1.15
- CN(C)CCN1C(=O)C(O)=C(C(=O)c2cc3ccccc3o2)C1c1ccc(N(C)C)cc1 (stereo not given) — lower, -0.145
- CC(C)(C)c1ccc(S(=O)(=O)NC(Cc2ccccc2)C(=O)O)cc1 (stereo not given) — higher, 0.161
- Cc1nn(Cc2ccc(Cl)cc2Cl)c(Cl)c1/C=N/NC(=O)CNc1cccc(C(F)(F)F)c1 — lower, -0.087
- CCOCCn1c(=NC(=O)c2cc(Cl)sc2Cl)sc2cc(S(N)(=O)=O)ccc21 — higher, -0.0217
- CCCCNC(=O)CCn1c(=O)c2ccccc2n(Cc2ccc(F)cc2)c1=O — lower, -0.407
- COc1cc(OC)cc(C(=O)N[C@H](C(=O)N2CCc3ccccc32)C(C)C)c1 — lower, -0.177
- c1cc2c3c(cccc3c1)C(N1CCN(C3=Nc4cccc5cccc3c45)CC1)=N2 — higher, -0.0313
- c1cc2c3c(cccc3c1)C(N1CCCCCC1)=N2 — higher, 0.822
- N#CCCN1CCN(S(=O)(=O)c2ccc3c(c2)OCCCO3)CC1 — lower, -0.473
- Cc1c(C(=O)N2CCOCC2)[nH]c2c1C(=O)CC(c1ccc(Cl)cc1)C2 (stereo not given) — lower, -0.803
- Cc1c(C(=O)O)[nH]c2c1C(=O)CC(c1ccccc1)C2 (stereo not given) — lower, -0.21
- CC(C)=CCC/C(C)=C/C=N/NC(=O)c1ccc([N+](=O)[O-])cc1 — higher, 1.52
- CCOC(=O)C1CCC2(CC1)C(C#N)=C(N)Oc1n[nH]c(C)c12 (stereo not given) — higher, 0.0849
- CCOc1ccc(S(=O)(=O)N(CC(=O)Nc2cc(C)on2)Cc2ccccc2Cl)cc1 — lower, -1.72
- CC(=O)c1ccc(OC(=O)C2CC(=O)N(c3cccc(C)c3)C2)cc1 (stereo not given) — lower, -1.58
- O=C(NNc1ccccc1Br)C(=O)n1ccc2ccccc21 — higher, 2.23
- O=C(Nc1ccccc1Br)C(=O)N1CCCC1 — higher, -0.0281
- Cc1ccccc1NC(=O)Nc1ccccc1Br — lower, -0.375
- Cc1ccc(S(=O)(=O)N2CCN(c3cc4c(cc3[N+](=O)[O-])n(C)c(=O)n4C)CC2)cc1 — lower, -0.078
- COC(=O)c1cc2ccccc2c(-c2c(O)ccc3ccccc23)c1O — higher, 0.0387
- O=C1NC(c2ccccc2)C(C(=O)c2cccs2)C(O)(C(F)(F)F)N1 (stereo not given) — lower, -0.23
- Cc1ccc(C2NC(=O)NC(O)(C(F)(F)F)C2C(=O)c2cccs2)o1 (stereo not given) — lower, -0.404
- Cc1ccc(C(=O)C2C(c3cccs3)NC(=O)NC2(O)C(F)(F)F)cc1 (stereo not given) — higher, 2.58
- Cc1nnc(NC(=O)c2cccc(S(=O)(=O)N3CCc4ccccc43)c2)s1 — higher, 0.437
- CSc1ccc(C(=S)N2CCN(CCO)CC2)cc1 — higher, 0.0369
- CC(CN1CCN(C)CC1)OC(=O)c1ccc(Cl)cc1Cl (stereo not given) — higher, 0.335
- CC(CN1CCN(C)CC1)OC(=O)c1ccc(Cl)cc1 (stereo not given) — higher, 1.05
- CC(CN1CCCCC1)OC(=O)c1ccc(Cl)cc1Cl (stereo not given) — higher, 2.27
- CCCCOc1ccc(S(=O)(=O)NCc2csc(C)n2)cc1 — lower, -1.17
- Cc1nc(/N=C(\N)NC(=O)c2ccccc2)nc2ccccc12 — higher, 2.8
- Cc1nc(/N=C(\N)NC(=O)N2c3ccccc3Sc3ccccc32)nc2ccccc12 — higher, -0.0514
- N/C(=N\c1nc2ccccc2o1)NC(=O)c1ccccc1 — lower, -0.339
- CCOc1nc(S(=O)(=O)c2ccc(C)cc2)c(Cl)s1 — lower, -0.802
- CC1CCCN(c2nc3ccccc3nc2C(C#N)S(=O)(=O)c2cccs2)C1 (stereo not given) — lower, -1.84
- O=C(CCNC(=O)c1ccccc1Cl)NCC12CC3CC(CC(C3)C1)C2 — lower, -0.16
- Cc1nn(-c2ccc(C(F)(F)F)cn2)c(C)c1Oc1ccccc1O — higher, 2.25
- Cc1cc(C)nc(-n2nc(C)c(Oc3ccccc3O)c2C)n1 — lower, -0.176
- Cc1nn(-c2ccc(C(=O)O)cc2)c(C)c1Oc1ccccc1O — lower, -0.318
- COc1ccc(CCNC(=O)C2CC(=O)N(c3ccccc3)C2)cc1OC (stereo not given) — higher, 0.172
- O=C(CSc1nnc(Cc2cc(=O)[nH]c(=O)[nH]2)n1-c1ccccc1)NCC1CCCO1 (stereo not given) — higher, 0.18
- Cn1nnc(NC(=O)c2cccc(OCc3ccccc3)c2)n1 — lower, -0.179
- Cc1ccc(C(=O)NCC2CCCO2)cc1[N+](=O)[O-] (stereo not given) — higher, 0.0557
- CCCCn1c(SCC(=O)OCC)nc2c1c(=O)[nH]c(=O)n2C — lower, -0.555
- COC(=O)CSc1nc2c(c(=O)[nH]c(=O)n2C)n1CCC(C)C — lower, -0.127
- CCCCCn1c(SCC(=O)OC)nc2c1c(=O)[nH]c(=O)n2C — higher, 2.01
- Cc1ccc2cc(S(=O)(=O)NCCCC(=O)O)ccc2c1 — lower, -0.0725
- CCCCNC(=O)c1ccc(N2CCC3(CC2)OCCO3)c([N+](=O)[O-])c1 — lower, -0.757

In the case of `CC(C)CC(=O)NC(=S)N(Cc1ccccc1)Cc1ccccc1`, the z-score is reported as 8.66 (active).
With `CC(C)C(=O)NC(=S)N(Cc1ccccc1)Cc1ccccc1` the z-score was 9.57 (active).
`CCCCN(C)C1=Nc2cccc3cccc1c23` was tested, and the z-score was 3.17 (active).
`Cc1c(C(=O)O)[nH]c2c1C(=O)CC(c1ccc(Cl)cc1)C2` (stereo not given) was tested, and the z-score was 5.28 (active).
